# In all, about 420,000 compounds went through this assay and about 64,000 (15%) were called active. Not shown: some 27% with an inconclusive outcome. The call rests on the fitted dose curve; in most records, active means well fitted inhibition curve with a large enough effect; inconclusive means small, poorly fitted or top-dose-only effect; inactive means flat fitted curve, though single readings scatter. These entries were drawn from the full list. Where a call stands in place of a potency, no number is given.
# Experiment: qHTS for Inhibitors of human tyrosyl-DNA phosphodiesterase 1 (TDP1): qHTS in cells in absence of CPT; further: nearly all actives have a fitted effect of over 55% in size
# Settings: DT40 Tdp1-/- hTDP1 cells, no CPT, ATP luminescence, 48 h; activity change, negative = growth inhibition: at 46.2 µM (top of the series)
# Procedure, shortened: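 Chicken DT40 Tdp1-/- cells complemented with human TDP1, screened without camptothecin (DMSO vehicle only), 400 cells/well. Compounds pin-transferred, cells incubated at 37 °C for at least 48 hr. Growth read as ATP-dependent luminescence (CellTiter-Glo, 30 min at RT).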
# Potency means the concentration at half of the fitted maximal effect.
row,SMILES,Potency
1,COCCCn1c(SCC(=O)NC2CCCC2)nnc1-c1ccccc1,inactive
2,CCN(Cc1ccccc1)C(=O)CCS(=O)(=O)c1ccc2c(c1)oc(=O)n2C,inactive
3,Cc1ccccc1NC(=O)c1nn(-c2ccc(F)c(F)c2)ccc1=O,inactive
4,CCn1c(CNC(=O)c2ccco2)nnc1SCC(=O)Nc1cccc(F)c1,inactive
5,COc1ccc(C(=O)CCC(=O)Nc2ccc(Cl)cc2)cc1,inactive
6,Cc1c(C(=O)OCC(=O)N2CCCC2=O)oc2ccccc12,inactive
7,CC1CCN(CCC(=O)Nc2ccccc2)CC1,inactive
8,OC(COCc1ccco1)CN1CCN(c2ccccc2)CC1 (centres undefined),inactive
9,COC(=O)c1noc(C)c1-c1ccnn1C(=O)c1ccc(Cl)cc1,inactive
10,Cc1ccc(NC(=O)Cn2cnc3c(OCc4ccccc4)ncnc32)cc1C,inactive
11,O=C(c1ccccn1)c1ncc(C(F)(F)F)cc1Cl,inactive
12,COCCNC(=O)c1ccc(Cn2c(SCC(=O)NCC3CCCO3)nc3ccc(Br)cc3c2=O)cc1 (centres undefined),inactive
13,CC(Sc1nncn1C)C(=O)NCCC1=CCCCC1 (centres undefined),inactive
14,O=C(Oc1ccc(Br)cc1)c1cccnc1,inactive
15,O=C(C[n+]1cc(-c2ccc(Cl)c(Cl)c2)n2c1CCC2)c1cccs1,18.4 µM (active)
16,O=C(O)CC1=C(Nc2ccccc2)C(=O)N(c2ccccc2)C1c1ccc(Cl)cc1 (centres undefined),inactive
17,Cc1nnsc1C(=O)N/N=C/c1ccccc1Cl,inactive
18,CCc1ccc(OCC2c3cc(OC)c(OC)cc3CCN2C(C)=O)cc1 (centres undefined),13 µM (active)
19,CCCC(O)(c1ccc(OC)cc1)C(CN(C)C)c1ccccc1 (centres undefined),inactive
20,O=C(c1ccc(Cl)c(Cl)c1)N1CCCC1,inactive
21,CC1CC1C(=O)OCC(=O)Nc1cccc(F)c1 (centres undefined),inactive
22,CCCCN1CC(C)(C)[C@H](CC(=O)Nc2ccc(Br)cc2)C1=O,16.4 µM (active)
23,O=[N+]([O-])c1ccc(NS(=O)(=O)c2ccccc2)c(Cl)c1,20.6 µM (active)
24,O=C1[C@H]2[C@@H](c3ccc(F)cc3)N3C(=O)N(c4ccc(C(F)(F)F)cc4)C(=O)[C@@]3(Cc3ccccc3)[C@H]2C(=O)N1C1CCCCC1,11.6 µM (active)
25,O=C(CN(C(=O)c1nsc(Cl)c1Cl)c1cccc(F)c1)NC1CCCC1,inactive
26,CN(C)c1nc(=Nc2cccc(Cl)c2)ss1,0.206 µM (active)

row,SMILES,Potency
1,CC(C)Cc1nnc(NC(=O)CCC(=O)Nc2ccc3cn[nH]c3c2)s1,inactive
2,Cc1ccc(NC(=S)NC(=O)/C=C/c2ccc(Cl)cc2)cc1,inactive
3,O=C(NCCN1CCOCC1)c1cccc(S(=O)(=O)Nc2ccc(F)cc2)c1,inactive
4,CS(=O)(=O)N(Cc1nc2sc3c(c2c(=O)[nH]1)CCCC3)C1CCCCC1,23.1 µM (active)
5,CC(C)NC(=O)N1CC[C@@]2(CCCN(C(=O)c3cccn3C)C2)C1,inactive
6,O=C1NS(=O)(=O)c2ccccc21,inactive
7,Cc1noc(C)c1-c1ccc(C(=O)NCc2ccncc2)c2occc12,8.2 µM (active)
8,Cc1cccc(NC(=O)NC2(C)CCS(=O)(=O)C2)c1 (centres undefined),inactive
9,C=CCn1c(SCC(=O)NC)nnc1C12CC3CC(CC(C3)C1)C2,inactive
10,CN(CC(=O)Nc1ccccc1Cl)C(=O)COc1cccc2c1OC(C)(C)C2,inactive
11,CCOc1ccc(NS(=O)(=O)c2ccc(C(=O)NCC(c3ccccc3OC)N3CCCC3)cc2)cc1 (centres undefined),18.4 µM (active)
12,CN(CC(=O)Nc1cccc(F)c1)C(=O)CC1CCCC1,inactive
13,CC(CC(=O)N1CCN(c2ccccc2)CC1)c1ccccc1 (centres undefined),inactive
14,Cc1cccc(N2CCN(S(=O)(=O)c3ccc(-c4cc(C)no4)s3)CC2C)c1 (centres undefined),inactive
15,COC(=O)/C=C/C(=O)NCc1ccco1,inactive
16,CCOC(=O)[C@H](CCc1ccccc1)N[C@@H](C)C(=O)N1CC2(C[C@H]1C(=O)O)SCCS2,inactive
17,Cc1ccccc1N1CC(C(=O)Nc2ccc(S(=O)(=O)N3CCCC3)cc2)CC1=O (centres undefined),inactive
18,CC(C)c1cc(C(=O)N(C)C2CCCN(Cc3ccccc3F)C2)n(C)n1 (centres undefined),25.9 µM (active)
19,O=C(COc1nc2ccccc2nc1N1CCOCC1)NCC(F)(F)F,inactive
20,COc1ccc(-c2cc(-c3ccc(F)cc3)nc3c2COc2ccccc2-3)cc1,inactive
21,O=C(O)CCCC(=O)Nc1ccc(Oc2cccc(C(F)(F)F)c2)nc1,inactive
22,O=C(CCN1C(=O)C2C3C=CC(C3)C2C1=O)Oc1ccc2ccccc2c1 (centres undefined),inactive
23,O=C(CCc1ccccc1Cl)Nc1ccc(S(=O)(=O)Nc2nccs2)cc1,inactive
24,Cn1c(CCC(=O)Nc2ccccc2F)nnc1SCC(=O)Nc1ccccc1Cl,inactive
25,Cc1cc(NS(=O)(=O)c2ccc(NC(=O)c3cccc(OC(F)F)c3)cc2)nc(C)n1,inactive
26,Cc1ccc(/C=N/NC(=O)COc2ccccc2-c2ccccc2)cc1,0.184 µM (active)

row,SMILES,Potency
1,CCCCNCc1ccc(SC)cc1,inactive
2,COc1ccccc1OCCCn1c(-c2ccc(Cl)cc2)nc2ccccc2c1=O,inactive
3,CCCCCc1ccc(-c2cn(Cc3ccc4ccccc4c3)nn2)cc1,inactive
4,Cc1ccccc1CC1(CO)CCCN(C(=O)c2cc(-c3ccccc3)no2)C1 (centres undefined),29.1 µM (active)
5,Cc1c(S(=O)(=O)O)oc2c1C(=O)C(=O)c1c-2ccc2c1CCCC2(C)C,inactive
6,COC(=O)C1(C)NC(c2ccc(C)cc2)C2C(=O)N(c3ccc(F)cc3)C(=O)C21 (centres undefined),inactive
7,CC(CC(=O)N1CCN(S(=O)(=O)c2ccccc2)CC1)n1cncn1 (centres undefined),inactive
8,COc1ccccc1/C=C/C1=NC(=C\N(C)C)/C(=O)O1,20.6 µM (active)
9,O=C(COC(=O)c1ccc(O)cc1)Nc1nccs1,inactive
10,O=C(NCc1ccco1)c1ccc(CS(=O)(=O)Cc2ccc(F)cc2)o1,inactive
11,COc1cc(C(=O)N/C(=C\c2cn(C)c3ccccc23)C(=O)N2CCOCC2)cc(OC)c1OC,inactive
12,COc1ccc(-c2cc(C(F)(F)F)nc(S(C)(=O)=O)n2)cc1OC,5.17 µM (active)
13,CCOC(=O)c1ccc(NC(=O)CSc2nc3c([nH]c4ccccc43)c(=O)n2C)cc1,9.2 µM (active)
14,CCCS(=O)(=O)N1CCCC(C(=O)NCc2ccco2)C1 (centres undefined),inactive
15,O=C(NCCN1C(=O)C2C3C=CC(C3)C2C1=O)Nc1ccccn1 (centres undefined),inactive
16,Cc1ccc(C(=O)Nc2nnc(C3=COCCO3)o2)cc1C,23.1 µM (active)
17,O=C(N/N=C\c1cccc(Br)c1)c1ccccc1-n1cccc1,inactive
18,C/C=C/C(=O)Nc1nnc(C(C)C)s1,inactive
19,CCC1(C2CCN(Cc3cccnc3)CC2)NC(=O)N(CC2COc3ccccc3O2)C1=O (centres undefined),inactive
20,COc1ccc(OC)c(C(=O)c2ccc(C(=O)O)cc2)c1,inactive
21,COc1ccc(-c2c(C)nn3c(N4CCC(C(=O)N5CCCCC5)CC4)cc(C)nc23)cc1OC,inactive
22,Cn1nnnc1SCC(=O)NNC(=O)c1ccc(Br)cc1,inactive
23,O=C(Cc1ccccc1)NCc1ccc(F)cc1,inactive
24,CSc1nc(-c2ccco2)nn1C(=O)CCc1ccccc1,inactive
25,O=C1CC(c2ccc(F)cc2F)c2cc3c(cc2N1)OCO3 (centres undefined),inactive
26,Cc1ccc(/C=C2\CCn3c2nc2cc(C(=O)O)ccc2c3=O)c(C)c1,inactive

row,SMILES,Potency
1,CCOC(=O)c1c(C2CC2)csc1NC(=O)CSCc1c(C)noc1C,inactive
2,COc1ccc(C(CC(=O)c2ccccc2)S(=O)(=O)c2ccccc2)cc1 (centres undefined),18.4 µM (active)
3,CCCN1CCN(CCCNC(=O)c2cnn(-c3ccc(C)cc3)c2-n2cccc2)CC1,inactive
4,Cc1ccc(NC(=O)c2cnc(SCC(=O)NCC3CCCO3)n(C)c2=O)cc1 (centres undefined),14.6 µM (active)
5,COc1ccc(CCNC(=S)N2CCN(S(=O)(=O)c3ccc(F)cc3)CC2)cc1,inactive
6,COc1cc(NC(=S)N2CCCC(C)C2)cc(OC)c1OC (centres undefined),inactive
7,CC(=O)CSc1nc(CCc2ccccc2)c(C#N)c(=O)[nH]1,inactive
8,c1ccc(Cc2c(-c3ccco3)nc3c4ccccc4ccn23)cc1,20.6 µM (active)
9,CCOC(=O)c1ccc(NC(=O)CCS(=O)(=O)c2ccc(C)cc2)cc1,20.6 µM (active)
10,COc1ccc(NC(=O)c2sccc2SCC#N)cc1,inactive
11,COC(=O)c1nc(NC(=O)c2ccc(Cl)cc2)n[nH]1,inactive
12,CCNc1nc(N)nc(-c2cc(Cl)ccc2OC)n1,inactive
13,Cc1cccc(C)c1NC(=O)N1CC=C(n2c(=O)[nH]c3ccccc32)CC1,20.6 µM (active)
14,CCCCCC1CCC(c2nnc(SCC(C)=O)o2)CC1 (centres undefined),inactive
15,COC(CNC(=O)Cn1ncc2ccsc2c1=O)OC,inactive
16,COc1ccc(/C(C)=N\NC(=O)c2ccc(-c3ccccc3)cc2)c(F)c1,inactive
17,CSc1nnc(SCc2nc3sc(C(=O)O)c(C)c3c(=O)[nH]2)s1,inactive
18,CCCNC(=S)N1CCC(NC(=O)c2ccc(OC)cc2)CC1,inactive
19,S=C(Nc1cccnc1)Nc1ccccn1,inactive
20,CN1C(=O)/C(=C/C=C2\SCCN2C)OC1=S,inactive
21,O=C1c2cccnc2C(=O)N1Cc1cccs1,inactive
22,CCN(c1ccccc1)S(=O)(=O)c1ccc2[nH]c(=O)[nH]c2c1,inactive
23,CC(C)c1c(C(=O)N/N=C/c2ccccc2C(=O)O)nnn1-c1nonc1N,inactive
24,COc1ccc(OC)c(NC(=O)CCN2CCC(C)CC2)c1,inactive
25,O=C(CN1C(=O)CCC1=O)Nc1ccc(S(=O)(=O)N2CCOCC2)cc1,inactive
26,CC1CCC2(CC1)NC(=O)N(CC(=O)c1cccn1C)C2=O (centres undefined),inactive

# From PubChem BioAssay AID686978 (National Center for Advancing Translational Sciences (NCATS), 2013)
